Legend:
Test in all cases: log2 ratio of Biotin-Ahx-Ub-VS probe labelling (fragment/DMSO); higher = less target engagement (more negative = stronger competition), active = hit call of the paper (q ≤ 0.05, log2 ratio ≤ -1)
Settings in all cases: compound concentration: 200 uM; treatment time: 3 h
USP34 = USP34 (UniProt Q70CQ2)
Method in brief: (§1)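 Each value is an average log2 ratio of fragment to vehicle, tested by unpaired t-test. The underlying Spectronaut label-free quantities were global-median-normalised, and only proteins with ≥2 unique peptides were included. Triplicate HEK293T lysate samples (495 µg) were exposed to fragment at 200 µM or vehicle for 3 h, then to Biotin-Ahx-Ub-VS at 0.5 µM final for 1 h, before NeutrAvidin enrichment of labelled DUBs, LysC and trypsin digestion, and diaPASEF LC-MS/MS.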

USP36 = target: T1, USP36 (UniProt Q9P275)
T1 sequence (whole entry): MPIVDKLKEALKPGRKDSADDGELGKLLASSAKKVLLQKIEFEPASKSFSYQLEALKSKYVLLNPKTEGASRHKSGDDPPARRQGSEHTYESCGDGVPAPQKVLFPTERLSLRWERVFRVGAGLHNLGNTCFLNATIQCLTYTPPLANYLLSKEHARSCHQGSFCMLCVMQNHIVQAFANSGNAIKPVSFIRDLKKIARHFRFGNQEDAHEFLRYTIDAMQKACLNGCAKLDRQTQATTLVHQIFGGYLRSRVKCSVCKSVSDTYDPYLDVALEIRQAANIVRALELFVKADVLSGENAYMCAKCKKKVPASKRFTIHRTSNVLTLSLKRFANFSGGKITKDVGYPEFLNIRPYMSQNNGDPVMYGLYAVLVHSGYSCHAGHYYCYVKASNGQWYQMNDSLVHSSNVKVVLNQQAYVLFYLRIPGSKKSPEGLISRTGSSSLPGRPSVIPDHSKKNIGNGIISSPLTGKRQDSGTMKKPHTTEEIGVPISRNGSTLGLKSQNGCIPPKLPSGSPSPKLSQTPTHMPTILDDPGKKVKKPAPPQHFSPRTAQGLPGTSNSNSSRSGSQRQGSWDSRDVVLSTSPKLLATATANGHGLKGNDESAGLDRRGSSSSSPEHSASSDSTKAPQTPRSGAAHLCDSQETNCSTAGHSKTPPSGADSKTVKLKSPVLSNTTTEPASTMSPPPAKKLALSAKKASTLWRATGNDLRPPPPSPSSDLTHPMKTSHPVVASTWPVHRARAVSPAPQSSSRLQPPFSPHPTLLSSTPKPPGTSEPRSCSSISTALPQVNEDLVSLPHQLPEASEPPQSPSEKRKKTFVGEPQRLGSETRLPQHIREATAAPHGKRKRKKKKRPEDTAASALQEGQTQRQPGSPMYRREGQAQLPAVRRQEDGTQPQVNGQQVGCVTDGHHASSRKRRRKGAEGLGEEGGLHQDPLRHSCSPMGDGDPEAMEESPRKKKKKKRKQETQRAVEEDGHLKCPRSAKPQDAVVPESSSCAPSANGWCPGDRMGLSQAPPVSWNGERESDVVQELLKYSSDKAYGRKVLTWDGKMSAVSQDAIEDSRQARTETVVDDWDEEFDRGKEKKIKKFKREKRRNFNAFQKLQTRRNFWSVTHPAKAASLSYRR
Method in brief: as §1

USP38 = target: T2, USP38 (UniProt Q8NB14)
T2 sequence (whole entry): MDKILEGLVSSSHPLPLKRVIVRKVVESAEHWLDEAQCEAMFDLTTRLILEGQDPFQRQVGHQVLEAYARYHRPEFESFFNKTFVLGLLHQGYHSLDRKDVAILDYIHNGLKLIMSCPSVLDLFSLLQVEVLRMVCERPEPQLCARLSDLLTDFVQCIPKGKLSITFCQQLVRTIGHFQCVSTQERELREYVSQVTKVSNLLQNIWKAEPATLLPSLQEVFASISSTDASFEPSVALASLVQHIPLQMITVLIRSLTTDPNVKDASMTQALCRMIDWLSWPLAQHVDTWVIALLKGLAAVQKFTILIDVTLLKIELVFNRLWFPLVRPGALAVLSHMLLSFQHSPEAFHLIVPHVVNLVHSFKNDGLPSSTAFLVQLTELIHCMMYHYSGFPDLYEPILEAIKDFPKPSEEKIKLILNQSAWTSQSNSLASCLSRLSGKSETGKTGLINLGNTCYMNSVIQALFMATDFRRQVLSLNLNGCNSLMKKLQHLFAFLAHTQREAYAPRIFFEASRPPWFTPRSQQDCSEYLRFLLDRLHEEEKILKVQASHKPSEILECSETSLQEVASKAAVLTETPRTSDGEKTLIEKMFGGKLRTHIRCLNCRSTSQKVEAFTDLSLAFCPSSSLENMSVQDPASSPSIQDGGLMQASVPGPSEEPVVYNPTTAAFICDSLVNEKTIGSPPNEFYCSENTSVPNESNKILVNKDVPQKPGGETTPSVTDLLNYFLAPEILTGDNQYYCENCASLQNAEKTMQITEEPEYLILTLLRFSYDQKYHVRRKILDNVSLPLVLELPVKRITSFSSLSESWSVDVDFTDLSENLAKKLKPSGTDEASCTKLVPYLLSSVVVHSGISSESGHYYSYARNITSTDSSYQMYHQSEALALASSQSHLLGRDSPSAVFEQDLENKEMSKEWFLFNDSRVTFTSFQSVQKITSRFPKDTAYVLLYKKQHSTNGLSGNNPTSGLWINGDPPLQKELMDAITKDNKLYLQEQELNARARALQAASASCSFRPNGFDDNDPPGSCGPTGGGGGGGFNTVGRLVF
Method in brief: as §1

USP39 = target: T3, USP39 (UniProt Q53GS9)
T3 sequence (whole entry): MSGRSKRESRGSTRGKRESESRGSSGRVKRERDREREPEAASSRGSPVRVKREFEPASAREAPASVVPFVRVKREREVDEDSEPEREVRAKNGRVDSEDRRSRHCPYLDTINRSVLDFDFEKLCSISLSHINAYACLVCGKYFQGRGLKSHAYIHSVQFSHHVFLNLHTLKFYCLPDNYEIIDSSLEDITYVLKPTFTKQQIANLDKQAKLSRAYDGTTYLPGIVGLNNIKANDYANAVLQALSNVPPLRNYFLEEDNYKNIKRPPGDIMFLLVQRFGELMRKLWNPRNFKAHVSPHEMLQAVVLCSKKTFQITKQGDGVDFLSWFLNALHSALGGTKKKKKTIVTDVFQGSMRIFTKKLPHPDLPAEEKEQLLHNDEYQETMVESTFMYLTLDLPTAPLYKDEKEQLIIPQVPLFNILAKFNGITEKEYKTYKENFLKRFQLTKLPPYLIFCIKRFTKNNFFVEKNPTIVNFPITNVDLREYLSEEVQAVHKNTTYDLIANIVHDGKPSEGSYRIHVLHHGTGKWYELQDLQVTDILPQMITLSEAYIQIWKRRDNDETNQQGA
Method in brief: as §1

USP4 = target: T4, USP4 (UniProt Q13107)
T4 sequence (whole entry): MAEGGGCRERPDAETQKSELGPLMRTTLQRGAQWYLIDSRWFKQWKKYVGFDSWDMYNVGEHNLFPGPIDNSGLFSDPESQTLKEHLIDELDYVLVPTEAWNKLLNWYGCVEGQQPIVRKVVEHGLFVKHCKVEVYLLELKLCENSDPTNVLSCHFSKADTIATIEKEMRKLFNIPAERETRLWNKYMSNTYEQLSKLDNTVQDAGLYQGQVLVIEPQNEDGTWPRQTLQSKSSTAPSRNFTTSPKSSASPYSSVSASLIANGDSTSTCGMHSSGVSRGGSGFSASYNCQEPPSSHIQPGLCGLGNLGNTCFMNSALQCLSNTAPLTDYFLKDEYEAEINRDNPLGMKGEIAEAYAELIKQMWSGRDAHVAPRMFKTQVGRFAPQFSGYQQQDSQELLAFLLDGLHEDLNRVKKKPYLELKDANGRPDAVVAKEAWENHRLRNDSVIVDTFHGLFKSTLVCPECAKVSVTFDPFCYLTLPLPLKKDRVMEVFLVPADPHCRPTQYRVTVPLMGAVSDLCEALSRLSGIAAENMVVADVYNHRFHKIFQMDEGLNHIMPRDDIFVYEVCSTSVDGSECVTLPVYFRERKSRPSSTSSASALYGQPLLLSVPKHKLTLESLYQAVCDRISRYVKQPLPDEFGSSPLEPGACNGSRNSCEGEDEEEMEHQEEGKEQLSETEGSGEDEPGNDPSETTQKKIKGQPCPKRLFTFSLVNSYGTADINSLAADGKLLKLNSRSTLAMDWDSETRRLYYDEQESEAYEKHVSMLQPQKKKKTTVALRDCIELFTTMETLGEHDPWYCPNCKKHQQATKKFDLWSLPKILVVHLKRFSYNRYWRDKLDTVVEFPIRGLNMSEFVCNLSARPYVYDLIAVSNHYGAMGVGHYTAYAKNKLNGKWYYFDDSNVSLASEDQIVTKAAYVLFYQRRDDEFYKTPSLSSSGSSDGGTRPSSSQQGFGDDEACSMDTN
Method in brief: as §1

Measured: log2 ratio of Biotin-Ahx-Ub-VS probe labelling

Chain of USP34 (Q70CQ2 whole entry, the tested form may be a part): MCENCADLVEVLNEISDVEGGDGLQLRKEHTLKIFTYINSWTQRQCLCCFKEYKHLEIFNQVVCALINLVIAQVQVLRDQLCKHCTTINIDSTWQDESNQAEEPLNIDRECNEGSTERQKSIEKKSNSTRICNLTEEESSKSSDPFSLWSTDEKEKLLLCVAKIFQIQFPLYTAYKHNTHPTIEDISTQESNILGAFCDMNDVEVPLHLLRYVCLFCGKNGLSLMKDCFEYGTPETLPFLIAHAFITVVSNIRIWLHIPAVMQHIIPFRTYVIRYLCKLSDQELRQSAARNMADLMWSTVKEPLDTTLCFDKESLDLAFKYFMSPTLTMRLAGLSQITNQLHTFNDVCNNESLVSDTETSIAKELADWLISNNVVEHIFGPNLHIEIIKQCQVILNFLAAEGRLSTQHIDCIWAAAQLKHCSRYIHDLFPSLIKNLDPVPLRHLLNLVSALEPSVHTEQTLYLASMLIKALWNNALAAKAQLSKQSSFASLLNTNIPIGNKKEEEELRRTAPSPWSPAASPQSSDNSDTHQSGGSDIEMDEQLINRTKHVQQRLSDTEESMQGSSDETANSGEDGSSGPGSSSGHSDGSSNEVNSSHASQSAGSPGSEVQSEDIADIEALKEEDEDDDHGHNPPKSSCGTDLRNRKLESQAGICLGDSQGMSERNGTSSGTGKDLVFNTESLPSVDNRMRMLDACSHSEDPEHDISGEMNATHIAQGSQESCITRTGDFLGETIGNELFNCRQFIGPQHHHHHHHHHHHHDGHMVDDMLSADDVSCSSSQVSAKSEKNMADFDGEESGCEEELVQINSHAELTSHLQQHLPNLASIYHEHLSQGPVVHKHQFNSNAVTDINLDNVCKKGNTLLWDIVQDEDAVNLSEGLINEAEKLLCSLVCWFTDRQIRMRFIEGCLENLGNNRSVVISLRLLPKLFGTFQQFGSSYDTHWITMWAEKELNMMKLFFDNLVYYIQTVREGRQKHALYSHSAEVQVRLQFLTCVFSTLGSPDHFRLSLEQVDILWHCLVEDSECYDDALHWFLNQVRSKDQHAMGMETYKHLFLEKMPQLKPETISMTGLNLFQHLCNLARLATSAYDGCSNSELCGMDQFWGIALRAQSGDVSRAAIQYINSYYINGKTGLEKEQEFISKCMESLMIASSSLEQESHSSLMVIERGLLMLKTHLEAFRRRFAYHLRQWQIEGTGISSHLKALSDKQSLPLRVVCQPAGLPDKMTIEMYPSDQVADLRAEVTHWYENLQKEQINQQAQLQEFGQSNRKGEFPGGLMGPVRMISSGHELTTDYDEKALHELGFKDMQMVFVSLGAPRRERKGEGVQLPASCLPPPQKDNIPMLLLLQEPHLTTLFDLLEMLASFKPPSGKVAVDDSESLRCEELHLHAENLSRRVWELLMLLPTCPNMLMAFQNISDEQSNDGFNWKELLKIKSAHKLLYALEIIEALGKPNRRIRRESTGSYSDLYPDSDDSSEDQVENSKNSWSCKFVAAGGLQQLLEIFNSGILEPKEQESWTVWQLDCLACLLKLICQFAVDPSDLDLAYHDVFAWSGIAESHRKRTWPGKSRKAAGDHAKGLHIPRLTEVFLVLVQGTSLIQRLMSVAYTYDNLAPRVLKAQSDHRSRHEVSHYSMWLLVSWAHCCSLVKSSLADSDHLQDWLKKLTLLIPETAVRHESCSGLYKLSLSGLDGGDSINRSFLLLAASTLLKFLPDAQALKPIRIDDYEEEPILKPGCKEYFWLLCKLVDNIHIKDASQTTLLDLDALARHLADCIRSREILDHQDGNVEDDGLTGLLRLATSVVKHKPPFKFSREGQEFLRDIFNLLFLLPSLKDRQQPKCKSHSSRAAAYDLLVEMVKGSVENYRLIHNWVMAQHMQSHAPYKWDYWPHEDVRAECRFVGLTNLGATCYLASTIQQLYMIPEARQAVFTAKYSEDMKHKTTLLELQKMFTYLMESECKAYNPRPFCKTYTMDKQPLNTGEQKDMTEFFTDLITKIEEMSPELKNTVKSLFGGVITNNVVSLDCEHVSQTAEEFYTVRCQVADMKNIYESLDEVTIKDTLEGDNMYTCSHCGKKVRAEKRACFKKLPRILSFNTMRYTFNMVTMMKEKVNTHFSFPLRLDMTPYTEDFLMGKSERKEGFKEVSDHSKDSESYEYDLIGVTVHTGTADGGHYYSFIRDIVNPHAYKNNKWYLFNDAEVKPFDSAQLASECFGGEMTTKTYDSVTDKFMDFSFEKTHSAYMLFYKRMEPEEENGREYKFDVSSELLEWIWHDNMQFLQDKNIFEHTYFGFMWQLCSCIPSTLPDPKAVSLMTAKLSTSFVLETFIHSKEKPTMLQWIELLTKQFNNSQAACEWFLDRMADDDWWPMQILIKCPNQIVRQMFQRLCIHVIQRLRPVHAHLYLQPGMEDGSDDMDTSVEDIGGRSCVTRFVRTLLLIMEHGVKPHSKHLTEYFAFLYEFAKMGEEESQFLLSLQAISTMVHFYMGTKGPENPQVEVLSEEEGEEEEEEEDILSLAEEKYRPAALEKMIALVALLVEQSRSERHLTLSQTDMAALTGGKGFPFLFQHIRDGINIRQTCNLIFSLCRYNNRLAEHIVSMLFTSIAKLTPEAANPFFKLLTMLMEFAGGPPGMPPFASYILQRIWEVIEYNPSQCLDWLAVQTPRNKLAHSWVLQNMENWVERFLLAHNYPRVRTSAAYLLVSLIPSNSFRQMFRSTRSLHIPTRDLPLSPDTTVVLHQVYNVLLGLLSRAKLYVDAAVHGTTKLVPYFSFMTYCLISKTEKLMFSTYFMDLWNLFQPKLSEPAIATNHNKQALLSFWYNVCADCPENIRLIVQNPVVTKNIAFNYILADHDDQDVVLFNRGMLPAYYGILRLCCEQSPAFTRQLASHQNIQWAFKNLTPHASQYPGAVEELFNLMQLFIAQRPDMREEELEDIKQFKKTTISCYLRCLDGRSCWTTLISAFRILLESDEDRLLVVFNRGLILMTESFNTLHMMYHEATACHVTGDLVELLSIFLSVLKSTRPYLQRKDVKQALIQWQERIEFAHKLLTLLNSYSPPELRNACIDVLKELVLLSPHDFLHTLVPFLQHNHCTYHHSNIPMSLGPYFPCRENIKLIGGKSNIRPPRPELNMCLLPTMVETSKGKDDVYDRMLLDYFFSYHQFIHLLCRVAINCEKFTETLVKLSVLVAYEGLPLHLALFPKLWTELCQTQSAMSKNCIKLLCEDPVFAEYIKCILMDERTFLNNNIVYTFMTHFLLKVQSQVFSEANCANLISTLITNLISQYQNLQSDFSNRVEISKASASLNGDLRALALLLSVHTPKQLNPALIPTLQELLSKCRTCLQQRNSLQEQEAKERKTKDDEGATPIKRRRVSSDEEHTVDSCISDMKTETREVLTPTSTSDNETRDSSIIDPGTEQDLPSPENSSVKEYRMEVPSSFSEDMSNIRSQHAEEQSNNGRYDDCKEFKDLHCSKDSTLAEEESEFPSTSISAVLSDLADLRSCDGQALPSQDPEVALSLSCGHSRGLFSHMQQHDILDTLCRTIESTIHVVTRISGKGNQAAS

O=C(CCl)N1c2ccccc2NC(=O)C12CCCC2
inactive: USP34 -0.193 | USP36 0.111 | USP38 0.18 | USP39 0.678 | USP4 -0.0657
